Reference: PubChem BioAssay (NCATS)
Results filed as inconclusive are left out. The source made the active and inactive calls. The call rests on the fitted dose curve; in most records, active means well fitted curve in the direction sought with a large enough effect; inconclusive means small, poorly fitted or top-dose-only effect, or another doubt; inactive means no such curve, though single readings can be large; an effect the other way counts as inactive or inconclusive.

Columns and labels:
[1] = 10-beta competent E. coli microbial cell viability qHTS against the NCATS CANVASS Library (AID 1347376); conditions: E. coli 10-beta viability, BacTiter-Glo ATP luminescence, overnight; series mostly up to 91.4 µM
In short: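 10-beta competent E. coli (0.9 OD culture diluted to 0.2 OD) exposed to compounds in an 11-point qHTS series, incubated overnight at 37C, 5% CO2. Viability read as ATP by BacTiter-Glo luminescence after 20 min at room temperature.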

[2] = qHTS for H2AX Agonists against the NCATS CANVASS Library (AID 1347378); conditions: CHO-K1 H2AX phosphorylation, HTRF TR-FRET, 3 h; series mostly up to 76.9 µM;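 further: phospho-H2AX S139 level in CHO-K1 lysates by TR-FRET emission ratio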
In short: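 Following overnight seeding, CHO-K1 cells are incubated with a concentration series of compound for 3 hr at 37C (final DMSO 0.76%). Cells are then lysed, detection antibodies added, and emission ratio 665/620 nm recorded after 24 hr at room temperature.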

[3] = qHTS for Inflammasome Signaling Inhibitors: IL-1-beta AlphaLISA screen against the NCATS CANVASS Library (AID 1347379); conditions: THP-1 LPS/ATP, IL-1B AlphaLISA secretion, 16 h; at 57.5 µM (top of the series) unless noted;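 further: human THP-1 cells primed with LPS then triggered with ATP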
In short: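 Human THP-1 cells were pretreated 1 hr at 37 °C with compounds (up to 57.5 uM final), then stimulated with LPS (250 ng/mL final) and ATP (1.25 mM final). Secreted IL-1B was read by AlphaLISA after 16 hr.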

[4] = Inflammasome Signaling qHTS Counterscreen: IL-1-beta AlphaLISA counterscreen against the NCATS CANVASS Library (AID 1347381); conditions: Purified IL-1beta AlphaLISA signal interference counterscreen; series mostly up to 57.5 µM;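 further: cell-free check with purified IL-1β in medium and no THP-1 cells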
In short: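 To flag interference with the AlphaLISA read-out, a known amount of purified IL-1-beta (4 pg) replaced cell supernatant. Detection used anti-IL-1-beta acceptor beads, biotinylated antibody and streptavidin donor beads at room temperature.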

[5] = Cytotoxicity qHTS for assessment of Hepg2 cells membrane integrity screened against the NCATS CANVASS Library (AID 1347387); conditions: HepG2 LDH release (CytoTox-ONE) fluorescence, 5 h; series mostly up to 91.4 µM
Text: (§1) Natural products and their derivatives continue to be wellsprings of nascent therapeutic potential. However, many laboratories have limited resources for biological evaluation, leaving their previously isolated or synthesized compounds largely or completely untested. To address this issue, the Canvass library of natural products was assembled (https://tripod.nih.gov/canvass), in collaboration with academic and industry researchers, for quantitative high-throughput screening (qHTS) across a diverse set of cell-based and biochemical assays. The pure (>85% purity by liquid chromatography/mass spectrometry [LC/MS]) Canvass library of 346 natural products were submitted by 45 academic laboratories and companies around the world. […] The library was formatted into 1536-well plates and evaluated in 50 qHTS (in an 11-pnt concentration series) bioassays with broad scope of disease-relevant mechanisms. The resulting data set from 50 different assays was then systematically analyzed to identify overall trends and specific natural products with interesting biological activities. […] The amount of fluorescence is proportional to the number of lysed cells. […]
Membrane Integrity-screen protocol: 1. […] The fluorescence signal was measured using the EnVision plate reader (PerkinElmer) using a 560 nm excitation and 590 nm emission filters.

[6] = qHTS for Activators of p53 Stress Response Pathway screened against the NCATS CANVASS Library (AID 1347388); conditions: p53RE-bla HCT-116, beta-lactamase reporter, 16 h; series mostly up to 91.4 µM
In short: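 p53RE-bla HCT-116 cells (4000/well) were pre-incubated for 5 h, then treated with compound (11 points) for 16 h at 37C. After 2 h with CCF4, the 460/530 nm ratio gave reporter activation; CellTiter-Glo measured viability.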

[7] = qHTS assay for small molecule disruptors of mitochondrial membrane potential screened against the NCATS CANVASS Library (AID 1347389); conditions: HepG2 mitochondrial membrane potential, m-MPI red/green ratio, 1.5 h; series mostly up to 91.4 µM; further: nearly all actives have a fitted effect of over 60% in size
Text: as §1, with “assays.” for “assays. The pure (>85% purity by liquid chromatography/mass spectrometry [LC/MS]) Canvass library of 346 natural products were submitted by 45 academic laboratories and companies around the world.”, “In response to mitochondrial depolarization, the red-to-green” for “The amount of”, “ratio decreases.” for “is proportional to the number of lysed cells.”
Mitochondrial membrane potential protocol: 2,000 HepG2 cells in 5 uL/well were dispensed into black, clear-bottom 1536-well plates using a Multidrop Combi (Thermo Scientific) dispenser. […] Fluorescence intensity (490nm excitation and 535nm emission for monomers; and 540nm excitation and 590nm emissions for aggregates) was measured using an Envision plate reader.

[8] = Secretion counterscreen for inhibitors of the SERCaMP assay screened against the NCATS CANVASS Library (AID 1347390); conditions: SH-SY5Y constitutive GLuc secretion, luminescence, 20 h; series mostly up to 76.6 µM;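 further: light from luciferase secreted into medium read as a measure of general secretion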
In short: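 Counterscreen identifying compounds that disrupt secretion, using SH-SY5Y cells with a constitutively secreted Gaussia luciferase reporter. A 20 h compound exposure (top 77 uM) precedes luminescent detection with coelenterazine.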

[9] = qHTS for activators of Nrf2/ARE signaling pathway screened against the NCATS CANVASS Library (AID 1347391); conditions: ARE-bla HepG2, beta-lactamase reporter, 16 h; series mostly up to 91.4 µM; further: nearly all actives have a fitted effect of over 60% in size
In short: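 ARE-bla HepG2 beta-lactamase reporter cells, 2000 cells/well, were preincubated 5 h, then exposed to compounds (11-point series) for 16 h at 37C. CCF4 fluorescence (ex 405, em 460/530 nm) after 2 h at room temperature.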

[10] = qHTS for Antimalaria activity screened against the NCATS CANVASS Library (AID 1347380);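 further: Plasmodium falciparum strain Dd2 asexual parasites grown in red blood cells; nearly all actives have a fitted effect of over 40% in size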; conditions: P. falciparum Dd2 growth, SYBR Green fluorescence, 72 h; series mostly up to 28.7 µM
In short: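 P. falciparum Dd2-infected RBCs (2.5% hematocrit final, 0.3% parasitemia) in Albumax II RPMI were exposed to compounds in an 11-point qHTS series for 72 h at 37C under 5% O2/5% CO2, then lysed with SYBR Green.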

Measured: outcome

O=C(O)Cc1c[nH]c2ccc(O)cc12
inactive: [1] | [2] | [3] inactive [at 114 µM] | [4] | [5] | [6] | [7] | [8] | [9]

CC(=O)NCCc1c[nH]c2ccc(O)cc12
inactive: [1] | [2] | [3] | [10] | [4] | [5] | [6] | [7] | [8] | [9]
